Drawing on PubChem BioAssay (NCI), this text covers growth for 39 molecules.

The panel holds about 83,000 compounds, 20% with a hit somewhere; the sample as a whole holds those more often.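 Single-dose data. Exposure time 48 hours. Values below 10 considered active.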 Unmarked numbers belong to inactive results. Calls of active or inactive are those of the source.

The assay concerns SW-620 colon. Put plainly: NCI-60 one-dose screen, 48 h (100 = growth as untreated, 0 = no growth, -100 = all killed). The note with it: 10 µM unless noted.
`C#C[C@]1(O)CC[C@H]2[C@@H]3CC=C4c5sc(-c6cccc(F)c6)nc5CC[C@]4(C)[C@H]3CC[C@@]21C`: the growth is 89.7%. Next, `COc1ccc(NS(=O)(=O)c2ccc(-c3cnc(C4CC4)o3)cc2)cc1Cl`: 22.6%. As for `Cc1cc(=O)n2nc(-c3c[nH]c4ccccc34)sc2n1`, the growth was 94.4%. For `CCN1C(=O)N(CC)C2SC(N/N=C/c3ccccc3)=NC21` (centres undefined), the growth is 22.5%. Consider `CC1=C2C(=C[C@@](C)(COS(N)(=O)=O)[C@@H]2O)C(=O)[C@](C)(O)C12CC2`, for which the growth was 85.3%. Next, `CCNCc1c(-c2cccc(OC(F)(F)F)c2)[nH]c2ccc(N3CCCC3)cc2c1=O`: 16.8%; `CN(C)c1ncc(/C=C2\SC(=S)N(Cc3ccccc3Cl)C2=O)s1`: 82.6%. As to `O=C(CN1C(=O)S/C(=C\c2ccccc2)C1=O)Nc1ccc(C(=O)/C=C/c2cc3ccccc3nc2Cl)cc1`, the growth was 98%.

`O=S(=O)(Nc1ccc(C2CC2)cc1)c1ccc(-c2cnc(C3CC3)o2)cc1`: the growth is 33.8%. As to `Oc1ccc(-c2nnc(SCc3ccc(O)c4ncccc34)o2)cc1`, the growth was 16.3%. Regarding `C#C[C@]1(O)CC[C@H]2[C@@H]3CC=C4c5sc(-c6ccc(OC)cc6)nc5CC[C@]4(C)[C@H]3CC[C@@]21C`, the growth was 51.3%.

Turning to `CCCC(=O)NC(c1cccnc1)c1cc(C(C)=O)c2cccnc2c1O` (centres undefined), the growth is 38%.

On to `CC(=O)Nc1ccc(NC(=O)Nc2cccc(-c3nc(-c4ccc(NC(=O)c5cccs5)cc4Cl)no3)c2)cc1C(F)(F)F`, for which the growth is -51.3% (active). `O=C(CN1CCN(c2cc(=O)n(-c3ccccc3)c3ccccc23)CC1)Nc1ccc([N+](=O)[O-])cc1`: the growth is 92.3%. Consider `O=S(=O)(Nc1cc(Cl)cc(Cl)c1)c1ccc(-c2cnc(C3CC3)o2)cc1`, for which the growth is 26.1%.

Take `CCOC(=O)c1c(NCC(=O)Nc2cccc([N+](=O)[O-])c2)sc2c1CCCC2`: the growth was -2.82% (active). As for `COc1ccc(Oc2ccc(C3CC(c4cc(OC)c(OC)c(OC)c4)=NN3C(C)=O)cc2)cc1` (centres undefined), the growth was 46.9%. Next, `O=S(=O)(Nc1ccc2c(c1)OC(F)(F)O2)c1ccc(-c2cnc(C3CC3)o2)cc1`: 23.7%; `COc1ccc(Cn2cc3c(c2-c2ccccc2)CCCc2cnoc2-3)cc1`: 28.2%. Regarding `Cc1nn(-c2ccccc2)cc1/C=N/Nc1nc(Nc2ccccc2)nc(Nc2ccc(S(N)(=O)=O)cc2)n1`, the growth is -14.3% (active). `COc1cc2c3c(n(CCCNC4CCCCC4)c(=O)c2cc1OC)-c1cc2c(cc1C3=O)OCO2`: the growth is -76.8% (active). Under `CC(=O)Nc1ccc(NC(=O)Nc2cccc(-c3nc(-c4ccc(NC(=O)c5cccnc5)cc4Cl)no3)c2)cc1C(F)(F)F` stands -62.8% (active); under `O=C(Nc1cccc(-c2nc(-c3ccc(NC(=O)c4cccnc4)cc3Cl)no2)c1)Nc1ccc(NC(=O)C2CC2)c(C(F)(F)F)c1`, -59.9% (active); under `COC(=O)c1c(C(=O)OC)c2n(CC(=O)Nc3cccc4cccnc34)c3ccccc3n2c1C(=O)c1ccc(C)cc1`, 95.1%. Turning to `O=C(C[n+]1ccnc2ccccc21)c1ccc(O)c(O)c1`, the growth was 24%. With `O=C(COc1ccc(C2SCC(=O)N2c2ccc(F)cc2)cc1)c1ccccc1` (centres undefined), the growth was 116%.

`CCOc1ccc2nc(NC(=O)Nc3ccccc3C)sc2c1`: the growth was 29.2%. Next, `O=C(COc1ccc(C2SCC(=O)N2c2ccccc2)cc1)c1ccccc1` (centres undefined): 104%; `Cc1cc(O)c2c(c1)C(=O)C(c1c(C)cc3c(c1O)C(=O)C=CC3=O)=CC2=O`: 8.08% (active); `O=S(=O)(Nc1cc(Cl)c(F)c(Cl)c1)c1ccc(-c2cnc(C3CC3)o2)cc1`: 23.8%. `CN(C)CCn1c2ccc(N)cc2c2nc3ccccc3nc21`: the growth is 17.1%. Turning to `Cn1c2ccccc2c2c3c(c4c5ccc(Br)cc5oc4c21)C(=O)N(O)C3=O`, the growth was 59.3%. Turning to `COc1ccc(-c2nnc(/N=C3/C(=O)Nc4ccc(Br)cc43)o2)cc1`, the growth was 100%. Under `C#C[C@]1(O)CC[C@H]2[C@@H]3CC=C4c5sc(C6CC6)nc5CC[C@]4(C)[C@H]3CC[C@@]21C` stands 91.2%.

As for `CCc1ccc(NC(=O)N[C@@H](Cc2cccc(F)c2)C(=O)N[C@@H]2C(=O)N3CCC[C@H]3C(=O)N3CCCC[C@H]3C(=O)N[C@@H](CO)C(=O)N3C[C@H](C)C[C@H]3C(=O)O[C@H]2C)c(F)c1`, the growth is 34.6%. In the case of `CC(C)=CCc1c(O)c(CC=C(C)C)c2c(c1O)C(=O)C1=C[C@@H]3C[C@H]4C(C)(C)O[C@@](C/C=C(\C)C(=O)O)(C3=O)[C@@]14O2`, the growth was -34.6% (active). Take `CCN(CC)Cc1c(-c2cccc(OC(F)(F)F)c2)[nH]c2ccc(N3CCCC3)cc2c1=O`: the growth was 92.3%. Under `CCCCOc1ccc(S(=O)(=O)N2CCN(c3nccc(N4CCOCC4)n3)CC2)cc1` stands 34.8%; under `O=c1cc(-c2ccccc2)nc2sc(-c3c[nH]c4ccc(Br)cc34)nn12`, 105%.
